High-throughput results deposited in PubChem BioAssay by several laboratories.
AHR act: AHR activators, primary screen, cell-based, luminescence, luciferase reporter, human | AHR-responsive luciferase reporter cells | activation, % at 5 µM | 320,000 compounds, 2.5% hits | AID 2796, 2010; in the data active = activation above about 47%
ALR H2O2 inh: inhibitors of human ALR sulfhydryl oxidase, primary screen, biochemical, H2O2 detection, HRP-luminol luminescence, single point; purified ALR, DTT oxidation; 290,000 compounds, 3.8% hits; inhibition, % (no concentration beside the values); FAD-linked sulfhydryl oxidase ALR (Homo sapiens), P55789;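 active = mean replicate inhibition above about 79%, with every replicate also reaching it, limit read from the data; inconclusive = only one of the two criteria met; inactive = mean below limit and not every replicate reaching it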
A1 inh: caspase 3/7 activation in MEF A1-2A-BIM cells, primary screen, A1 inhibitor project, cell-based, luminescence, HTS; caspase activation, % (no concentration beside the values); 330,000 compounds, 0.066% hits; Caspase-Glo 3/7 luminescence, 3 h; percent of clofoctol response, vehicle zero;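 active = over half of replicate activation scores above 10%, or exactly half above 10 with the replicate mean above 10; inconclusive = replicate mean below 10 yet half the replicates above 10; inactive = over half of replicates below 10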
Efflux pump inh: inhibitors of Candida efflux pumps in yeast, primary screen, S. cerevisiae, Nile Red, multiplex. AID 485275, 2010. 330,000 compounds, 0.44% hits. S. cerevisiae Candida pump triplex. inhibition, % at 10 µM;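 active = plate passing quality check with inhibition over a set limit, or well fluorescence over plate mean plus 4 SD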;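 also: Nile Red retained in pooled yeast measured as flow cytometry median fluorescence; higher means more Nile Red kept so more efflux inhibition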
VLA-4 inh: inhibition in human VLA-4 binding assay, primary screen, VLA-4 allosteric modulator project, MLPCN library, flow cytometry, VLA-4 expressing cells | Integrin alpha-4 (Homo sapiens), P13612 | 330,000 compounds, 0.2% hits | ligand binding flow cytometry | inhibition, % (about 7 µM as worked out from the volumes in the protocol); in the data active = inhibition above about 50%
Mot1-301 SUMO: yeast Mot1-301 growth rescue at high temperature, primary screen, SUMOylation pathway inhibitor project, S. cerevisiae, ATP luminescence, 38.5C; S. cerevisiae Mot1-301 growth rescue; percent above DMSO median, 100 means doubled; growth rescue, % at 18.8 µM; 320,000 compounds, 1% hits; AID 2716, 2010;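 active = every valid replicate shows activation above 250% relative to neutral control wells; inactive = the rest, any valid replicate at or below 250%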
A number is an active result; – = inactive; ? = inconclusive; · = no result given. Rows were chosen to be rich in hits. Some 7.2% of all compounds tested hit in one or more screens of this group.

SMILES	AHR act	ALR H2O2 inh	A1 inh	Efflux pump inh	VLA-4 inh	Mot1-301 SUMO
Cc1c(Cl)cccc1NC(=S)Nc1ccc2[nH]c(=O)[nH]c2c1	–	94.9	–	–	–	–
Fc1ccc(-c2nn3c(C4COc5ccccc5O4)nnc3s2)cc1 (centres undefined)	–	–	–	–	–	–
CCCCCC(=O)Nc1cc(S(=O)(=O)N2CCOCC2)ccc1N1CCCCC1	–	–	–	–	–	–
Cc1nc(Nc2ccccc2)sc1-c1ccccc1	72	·	–	–	·	–
COc1ccccc1C(=O)NCCC(=O)Nc1cccc(C)n1	–	–	–	–	–	–
Cc1ccc(Nc2nc(N)nc(CSCCO)n2)cc1	48	–	–	–	–	–
CCOc1ccc(NC(=O)CSc2nnnn2C2CCCC2)cc1	–	–	–	–	–	–
COc1cc(-c2nc3ccccn3c2NCC2CCCO2)ccc1O (centres undefined)	–	99	–	–	–	–
CC(=O)NC(Cc1ccccc1F)C(=O)NC1CCN(C(=O)NCc2ccccc2)CC1 (centres undefined)	–	·	–	–	–	–
COc1ccccc1-c1ccc2nnc(SC)n2n1	–	–	–	–	–	–
S=c1[nH]nc(-c2cccc3ccccc23)n1-c1cccnc1	–	91	–	–	–	–
COc1ccc(-c2cc(-c3ccccc3)nc(NN)n2)cc1OC	65.4	–	–	–	–	–
CC(C)Cn1c(Cc2ccccc2)n[nH]c1=S	–	92	–	–	–	–
COc1cc2c(cc1OC)CN(c1ccc([N+](=O)[O-])cc1C#N)CC2	–	86.8	–	–	–	–
CCN(C(=O)CSc1nc2ccccc2c(=O)n1CCOC)C1CCS(=O)(=O)C1 (centres undefined)	–	–	–	–	–	–
O=C1CCn2nc(-c3ccc(Cl)cc3)cc2N1	48	–	–	–	–	605
CC(C)c1cc(C(=O)N/N=C/c2ccco2)n[nH]1	–	83	–	–	–	–
O=C(COc1ccccc1)N1CCN=C1SCc1ccccc1	–	·	–	–	–	–
CCOC(=O)CSc1n[nH]c(NC(=O)c2cccc(C(F)(F)F)c2)n1	–	99	–	–	–	–
COc1ccccc1NC(=S)NC(NC(=O)C(C)C)C(Cl)(Cl)Cl (centres undefined)	–	–	–	–	–	–
CCCCn1c2c(c(=N)c3c1CCC3)CCC2	–	–	–	–	–	–
CN1CC(=O)N(CC(=O)Nc2ccc(SC(F)F)cc2)C1=O	–	98.3	–	–	–	–
O=c1[nH][nH]c(-c2ccccc2O)c1C(C[N+](=O)[O-])c1ccc(Br)cc1 (centres undefined)	–	87.7	–	–	–	–
Cc1ccnc(Nc2nc(-c3ccc(O)cc3O)cs2)c1	–	99	–	–	–	–
CCOc1ccccc1C(=O)Nc1cccc2cccnc12	74	–	–	–	–	–
SMILES	AHR act	ALR H2O2 inh	A1 inh	Efflux pump inh	VLA-4 inh	Mot1-301 SUMO
Cc1cc(C(=O)CSc2nc3ccccc3o2)c(C)n1C1CC1	–	–	–	–	–	–
CSc1nc(N(C)C)nc(N2CC(=O)N(CCNS(=O)(=O)c3ccc(C)cc3)C2=N)n1	–	–	–	–	–	–
COc1c(C)cccc1C(=O)Nc1ccc(CN2CCCCC2)cc1	–	94	–	–	–	–
Cc1cc(C)nc(Nc2ncc(O)n2-c2ccc(C)c(Cl)c2)n1	57	–	–	–	–	–
O=C(COC(=O)COc1ccccc1F)NCc1ccco1	–	–	–	–	–	–
Cc1cc(NC(=O)/C=C/c2ccc(F)cc2)n(-c2nc3ccccc3[nH]2)n1	–	–	–	–	–	–
CC1CN(Cc2cc(=O)n3ccsc3n2)CC(C)O1 (centres undefined)	–	–	–	–	–	278
CCOc1ccc(Cc2nnc(SCC(=O)Nc3ccc(OC)cc3)n(N)c2=O)cc1	–	·	–	–	–	–
C=CCOc1ccc(C(=O)Nc2ncn[nH]2)cc1	66	–	–	–	–	–
Cc1cc(C)nc(Sc2c(C)nn(-c3ccccc3)c2C)n1	–	80	–	–	–	–
Cc1c(C(=O)OCC(=O)N2CC(=O)Nc3ccccc32)oc2ccc(Br)cc12	–	–	–	–	–	–
Cc1cc(S(=O)(=O)Nc2ccc3ccccc3c2)c(C)s1	–	–	–	–	–	–
COc1ccc(/C(=N\Nc2ccccc2C(=O)O)c2ccccc2)cc1	–	99	–	–	–	–
CCNc1nc(NCC)n2c(SCC(=O)Nc3ccccc3F)nnc2n1	–	·	–	–	–	–
C/C(=N/NS(=O)(=O)c1ccc(C)cc1)c1ccc(NC(=O)C(F)(F)F)cc1	–	–	–	–	–	–
COc1cc(NC(=O)c2cc3ccccc3o2)c(OC)cc1Cl	62	–	–	–	–	–
CC(=O)NC(c1ccc(Cl)cc1)c1c(O)ccc2ccc(O)cc12 (centres undefined)	–	95.6	–	–	–	–
COc1ccc(Cn2c(CO)cnc2SCC(=O)Nc2cccc(NC(C)=O)c2)cc1	–	99	–	–	–	–
Cc1nn(C)c(C)c1NS(=O)(=O)c1cccc(Br)c1	–	–	–	–	–	–
O=[N+]([O-])c1ccc(CSc2ncnc3ccccc23)cc1	–	98.6	–	–	–	–
COCC(=O)Nc1c(C(=O)Nc2ccc3c(c2)OCCO3)oc2ccccc12	55	·	–	–	–	–
Nc1ccccc1SC1CC(=O)N(c2ccc3c(c2)OCO3)C1=O (centres undefined)	72	–	–	–	–	–
CCN=c1scc(C)n1/N=C/c1cc(Br)c(O)c(OC)c1	49	87	–	–	–	–
COc1ccc(-c2nc(CS(=O)(=O)CC(=O)NCCCN3CCOCC3)c(C)o2)cc1	–	–	–	–	–	–
Cc1ccc(NC(=O)COC(=O)CCC2CCCC2)c(Br)c1	–	–	–	–	–	–
COc1ccc(NC(=O)c2oc3ccccc3c2NC(=O)COc2ccccc2OC)c(OC)c1	–	–	–	–	–	–
COc1ccc(C(=O)NCCc2c[nH]c3ccc(OC)cc23)cc1	–	·	–	–	–	–
COc1ccc(N2C(=O)CSC2c2ccncc2)cc1 (centres undefined)	–	99	–	–	–	–
COc1ccc(C2SCC(=O)N2c2ccc(OC)cc2)cc1 (centres undefined)	–	–	–	–	–	–
Cc1ccc(SCCN2CCC(C(C)(C)C)CCC2=O)cc1 (centres undefined)	–	–	–	–	–	–
